# Laboratory results as given in paper PMC12136788.
# Numbering of substitutions follows the chain as printed. Over roughly 24,000 sequences, “enrichment r” has its median near 0.99; the highest 2% begin near 3.7. What follows is part of a selection rich in the highest values, with near analogues and random picks from the rest.
# T1: UNK ZnF1-3 (human, UniProt Q9C0B0 31-174)
# T1 sequence: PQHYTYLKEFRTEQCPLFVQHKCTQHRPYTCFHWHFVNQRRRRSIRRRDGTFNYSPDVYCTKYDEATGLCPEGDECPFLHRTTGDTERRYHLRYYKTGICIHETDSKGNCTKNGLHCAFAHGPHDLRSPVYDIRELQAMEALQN
# B1: chr14:57521665:57521666:+_ENSMUSG00000021945_ENSMUST00000022511|mus_mus|FALSE|FALSE (ssRNA)
# RNA: GGGAGUUCUACAGUCCGACGAUCAACAACGUCAUCAUCAUCUUCUACUGAUGAGUUCUGAAACUUACUAGAUCUAGACACUAAAGGAUUAGGUGGGCCACUAAAUGAAUUUCCUACGUUCGUGAGACUAGUUGCCAUGGCUGUCAACAGAGGAUUGAGCAUCA
# B2: chr4:76721835:76721836:+_ENSG00000138768_ENST00000264904|hu_mus|hu_hu_hu_mus_True|58_108 (ssRNA)
# RNA: GGGAGUUCUACAGUCCGACGAUCGUUGGCUGGGGUUUUCUGAGACGCUCUGGAAUAUAACUCAUGUUUGCUAAUAAUCCUAGUUUCCUCUAUGAAAUUCUCUUUGCCAAUCCUCUUCUCUAUUAGUUGCUUUAGUUUCUCUUUCAACAGAGGAUUGAGCAUCA
# B3: chr12:48362563:48362564:+_ENSG00000134291_ENST00000256686|hu_mus|FALSE|FALSE (ssRNA)
# RNA: GGGAGUUCUACAGUCCGACGAUCUCCGUCAAGCCCUUCGAUAGACCCUUGCGGGGGAAACUGUAAUCACUUUGUAUGGGGAAGGAAAAGAAACGCCAAAAACUUUCCAAAAAGCGGGGGUGGGGUGAGGCGGGAGGGGGAGGUCAACAGAGGAUUGAGCAUCA
# B4: chr14:76904430:76904431:+_ENSMUSG00000022010_ENSMUST00000022587|mus_mus|mus_mus_mus_hu_True|88_98 (ssRNA)
# RNA: GGGAGUUCUACAGUCCGACGAUCUGCAGCCAAAAACAGAGAGAGGGCGGGAGGGAGGGAACACCAGCAGCCUUGUAUAAGCUAGAUAAAAUCUUCUGGCUUUCCGCAGCCCAGGGAGAAACAGAAAACGGCAGCCCUAAUUUACAACAGAGGAUUGAGCAUCA
# B5: chr14:76904430:76904431:+_ENSMUSG00000022010_ENSMUST00000022587|mus_mus|mus_mus_mus_hu_True|98_108 (ssRNA)
# RNA: B4 RNA with A27U, C29G, C30A, C36A, C47A, G48A, G49A, G50A, G52A, G53A
# B6: chr14:76904430:76904431:+_ENSMUSG00000022010_ENSMUST00000022587|mus_mus|mus_mus_mus_hu_True|48_98 (ssRNA)
# RNA: B4 RNA with C47A, G48A, G49A, G50A, G52A, G53A, U91C, U93G, U94C
# B7: chr14:76904430:76904431:+_ENSMUSG00000022010_ENSMUST00000022587|mus_mus|mus_mus_mus_hu_True|48_88 (ssRNA)
# RNA: B4 RNA with G38C, A39C, G40C, A41U, G42C, A43G, G44U, U91C, U93G, U94C
# B8: chr14:76904430:76904431:+_ENSMUSG00000022010_ENSMUST00000022587|mus_mus|mus_mus_mus_hu_True|68_68 (ssRNA)
# RNA: GGGAGUUCUACAGUCCGACGAUCUGCAGCCAAAAACACCCUCGUGGAAAAAAAGAGGGAACACCAGCAGCCUGGUUUAAGCUAGAUAAAAUCUUCUGGCUUUCCGCAGCCCAGGGAGAAACAGAAAACGGCAGCCCUAAUUUACAACAGAGGAUUGAGCAUCA
# B9: chr14:76904430:76904431:+_ENSMUSG00000022010_ENSMUST00000022587|mus_mus|mus_mus_mus_hu_True|38_98 (ssRNA)
# RNA: B4 RNA with C47A, G48A, G49A, G50A, G52A, G53A, G97A, U101G, C104U
# B10: chr14:76904430:76904431:+_ENSMUSG00000022010_ENSMUST00000022587|mus_mus|mus_mus_mus_hu_True|98_98 (ssRNA)
# RNA: B4 RNA with C47A, G48A, G49A, G50A, G52A, G53A
# B11: chr7:148083511:148083512:+_ENSMUSG00000025487_ENSMUST00000026560|mus_mus|FALSE|FALSE (ssRNA)
# RNA: GGGAGUUCUACAGUCCGACGAUCCAAAUCCAGCACUCGCGGCUGCACCCACGUCAUGUGAACCCGCUUGUCCACCUCGUCUAUGCUGCCUCUCACCAGCCCCACCGAGAGUGCCUUCAUCACCAGCAACUCCACCUUGUUGACCAACAGAGGAUUGAGCAUCA
# B12: 104840732_104840852_1265_3pUTR_ENSMUSG00000021710_ENSMUST00000109315|mouse|control|control (ssRNA)
# RNA: GGGAGUUCUACAGUCCGACGAUCGACCACCUCAAUGGGAAAGUACUCCUUGAGGGACUCCUGGUCCACAGAGUACUUGAGCUCCUCUGUCUGGGUCAUGUAGUAAUGGAGGUCCCAUGCGUUGAUCUUCCCGUCGUAUGCAAACAACAGAGGAUUGAGCAUCA
# B13: chr15:63447868:63447869:-_ENSG00000185088_ENST00000411926|hu_hu|FALSE|FALSE (ssRNA)
# RNA: GGGAGUUCUACAGUCCGACGAUCCCCUUCUGUGAGUCUGGCCUUUCCUCCUGUAGGCUGGCACAACACUGUUGAACAACCUACACAAAGAACCACUGUCUGAGCAUGGCUGAAAACCGUGGUGAUCUUGUAGCAACCUGGACACAACAGAGGAUUGAGCAUCA
# B14: chr3:148479741:148479742:-_ENSMUSG00000028184_ENSMUST00000106128|mus_mus|motif|central (ssRNA)
# RNA: GGGAGUUCUACAGUCCGACGAUCACAAUGCAGGCCUACAGAAAAACAAAACAAAACAAAAACAAAAACCGGUAGGGCCCGGUUUACAGACUCAGUUCACCAACUGCCGCAAGGAACAUGGCCGGGAGGGAGGGUCUCUUGUUUCAACAGAGGAUUGAGCAUCA
# B15: chr2:175006660:175006661:-_ENSG00000138430_ENST00000344357|hu_mus|motif|central (ssRNA)
# RNA: GGGAGUUCUACAGUCCGACGAUCUAGAAUGGGCCCAAUCAUCUCCUCGUCCUUCAGCUGGAGCUCCUCGUGAAUUAUCUCGGUGUCUCGGAUGGGAUCUACACUUCCUUCAACAUGCGUGAUAUCAUCGUCUUCAAAAGCACGCAACAGAGGAUUGAGCAUCA
# B16: chr17:56552419:56552420:-_ENSMUSG00000013236_ENSMUST00000086828|mus_mus|mus_mus_mus_hu_False|38_38 (ssRNA)
# RNA: GGGAGUUCUACAGUCCGACGAUCAAAAAAUACACUAUUUAAAAAAAAUGAAAUGUCACGGGAUACAGUUACACUGAGAGUUUUAAAAGAAAGCUGGAAAAAAAAUGCAGCCCAGUGUCCCCAGGCUGCAGAGCGGGGAGGAGCCAACAGAGGAUUGAGCAUCA
# B17: chr17:56552419:56552420:-_ENSMUSG00000013236_ENSMUST00000086828|mus_mus|mus_mus_mus_hu_False|1_38 (ssRNA)
# RNA: B16 RNA with A138C, G139A, C143G
# B18: chr17:56552419:56552420:-_ENSMUSG00000013236_ENSMUST00000086828|mus_mus|mus_mus_mus_hu_False|38_98 (ssRNA)
# RNA: B16 RNA with U38A, U39A
# B19: chr17:56552419:56552420:-_ENSMUSG00000013236_ENSMUST00000086828|mus_mus|mus_mus_mus_hu_False|38_88 (ssRNA)
# RNA: B16 RNA with U48A, G49A, A50G, U53A, G54A, U55A, C56A
# B20: 154963464_154963584_1656_3pUTR_ENSMUSG00000042751_ENSMUST00000043313|mouse|control|control (ssRNA)
# RNA: GGGAGUUCUACAGUCCGACGAUCCUGGUUGGCAGAGAACCCACUCAAUGCUACUGGUCAGACACACAGCAUCAAGACCACGAUCAUCUGAAACCAGGGACUCAAAUUCUGAGAAACCCUACUCUUCCCAGACUUAUGUACCAGCAACAGAGGAUUGAGCAUCA
# B21: chr8:145151508:145151509:+_ENSG00000179091_ENST00000318911|hu_hu|FALSE|FALSE (ssRNA)
# RNA: GGGAGUUCUACAGUCCGACGAUCACCUUCCCGCAGUGACACCCCGGUGGGUGGCUCGCAGUAGCCCGUGAGCAGGGAGAAGACGUAGUCCUCACCACCAUGCCUAGCUCGCACGAUGUAGCUGAGGUCAGGGGGCAAUGCUCCCAACAGAGGAUUGAGCAUCA
# B22: 35238635_35241177_7885_CDS_ENSMUSG00000029104_ENSMUST00000080036|mouse|control|control (ssRNA)
# RNA: GGGAGUUCUACAGUCCGACGAUCCUGGCCCAGCUUGUAGCUCAUGUUGCCUGGCUCCCGCUCUGGGUUGAUCUGCAGCAGCAGCUUGUCAUGGCUGAUAAGAGCACCUGUAGUAGCUGGUAACAGAGAAGGGACAGGAUCCCACAACAGAGGAUUGAGCAUCA
# Target: T1, UNK ZnF1-3
# Experiment: nsRBNS (natural sequence RNA bind-n-seq); RBNS binding buffer (assumed for nsRBNS): 25 mM Tris pH 7.5, 150 mM KCl, 3 mM MgCl2, 0.01% Triton X-100, 500 ug/ml BSA, 20 U/ml SUPERase-In, 4 C; UNK is unkempt and MSI1 is Musashi-1; names of the RNAs are library labels; protein concentration not given here; high values mean tight binding
row,Binder,binding signal
1,B1,1.09 enrichment R
2,B2,0.387 enrichment R
3,B3,2.36 enrichment R
4,B4,3.29 enrichment R
5,B5,3.93 enrichment R
6,B6,3.64 enrichment R
7,B7,2.24 enrichment R
8,B8,2.29 enrichment R
9,B9,4.97 enrichment R
10,B10,4.46 enrichment R
11,B11,0.937 enrichment R
12,B12,0.691 enrichment R
13,B13,0.955 enrichment R
14,B14,2.06 enrichment R
15,B15,0.77 enrichment R
16,B16,5.93 enrichment R
17,B17,5.3 enrichment R
18,B18,7.57 enrichment R
19,B19,13.5 enrichment R
20,B20,1.29 enrichment R
21,B21,1.01 enrichment R
22,B22,1.21 enrichment R
